Screening data deposited in PubChem by National Center for Advancing Translational Sciences (NCATS).
Shown are actives, neighbours in structure and some others; about 10% of the full set was active somewhere.
SW480 rereplic = A quantitative high throughput screen for small molecules that induce DNA re-replication in SW480 colon adenocarcinoma cells; SW480 DNA re-replication, Hoechst DNA content imaging, 48 h; Potency, µM (highest dose often 46.1 µM), for the others: top-dose re-replication activation, most hits filed as activators; hit rate 1.8% among 340,000; AID 624297, 2012; note: % of control where 0% means no effect; nearly all actives have a fitted effect of over 55% in size
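Readout is total intensity of Hoechst-stained nuclei, excited at 405 nm and collected at 500-530 nm. Compound treatment lasted 48 hr at 37 C in 5% CO2 before staining.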
Gal4-VP16 FLuc = VP16 counterscreen qHTS for inhibitors of ROR gamma transcriptional activity | Drosophila S2 Gal4-VP16 UAS-luciferase, luminescence, 20 h | Potency, µM (top dose mostly 53.6 µM), for the others: at the top dose activity, negative = inhibition, hits mostly inhibitors | hit rate 3.5% among 310,000;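 note: Gal4-VP16 expression switched on by copper sulfate through the metallothionein promoter; % is set by controls: 0 for no effect and ±100 for the full control effect; nearly all actives have a fitted effect of over 50% in size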
RORgamma inh = qHTS for inhibitors of ROR gamma transcriptional activity. Drosophila S2 Gal4-RORgamma UAS-luciferase reporter, 20 h. Potency, µM (series often up to 53.6 µM), inactives show at the highest dose activity change, negative = inhibition, actives largely listed as inhibitors. hit rate 5.4% among 310,000; note: % is set by controls: 0 for no effect and ±100 for the full control effect; nearly all actives have a fitted effect of over 60% in size
Target sequence (P51450 whole entry, looked up, the tested form may be a part): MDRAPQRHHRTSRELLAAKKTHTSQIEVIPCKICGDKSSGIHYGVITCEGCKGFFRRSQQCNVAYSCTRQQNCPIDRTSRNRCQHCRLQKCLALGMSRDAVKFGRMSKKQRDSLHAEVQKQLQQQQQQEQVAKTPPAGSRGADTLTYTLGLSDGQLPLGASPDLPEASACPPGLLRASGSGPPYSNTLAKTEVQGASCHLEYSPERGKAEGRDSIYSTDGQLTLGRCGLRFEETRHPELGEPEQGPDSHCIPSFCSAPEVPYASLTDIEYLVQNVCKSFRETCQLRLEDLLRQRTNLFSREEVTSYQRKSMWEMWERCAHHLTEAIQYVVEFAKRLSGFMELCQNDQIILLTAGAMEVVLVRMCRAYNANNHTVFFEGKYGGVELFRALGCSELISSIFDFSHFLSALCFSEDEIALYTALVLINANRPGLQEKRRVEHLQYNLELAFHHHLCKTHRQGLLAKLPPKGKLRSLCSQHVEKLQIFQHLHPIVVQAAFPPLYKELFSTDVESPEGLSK
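In this cell-based reporter format, copper sulfate (700 uM final) drives Gal4–ROR gamma fusion expression from a metallothionein promoter in Drosophila Schneider cells; compounds preincubated 1 hr, reporter read after 20 hr at ambient temperature.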
MCF10A rerep = A quantitative high throughput screen for small molecules that induce DNA re-replication in MCF 10a normal breast cells; MCF 10A DNA re-replication, Hoechst nuclear intensity, 48 h; Potency, µM (series often up to 46.1 µM), for inactives: at the top dose activity, positive = re-replication, actives largely listed as activators; hit rate 2.9% among 350,000; AID 624296, 2012; note: % of control where 0% means no effect; nearly all actives have a fitted effect of over 50% in size
ELG1 DNA repair = qHTS screen for small molecules that inhibit ELG1-dependent DNA repair in human embryonic kidney (HEK293T) cells expressing luciferase-tagged ELG1. HEK293T ELG1-luciferase reporter, luminescence, 16 h; DNA damage induced by 5-fluorouridine. Potency, µM (doses to about 46.1 µM), without a hit: at the highest dose activity change, negative = inhibition, hits mostly inhibitors. hit rate 2.3% among 330,000. AID 504467, 2011; note: % is set by controls: 0 for no effect and ±100 for the full control effect; nearly all actives have a fitted effect of over 55% in size
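HEK293T cells expressing luciferase-tagged ELG1 (2,000/well) received 5-Fluorouridine plus compound or DMSO for 16 hr at 37 °C. Luciferase was read by ONE-Glo luminescence after 30 min at room temperature.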
* marks the source's active call; other numbers are inactive results; ? = inconclusive; . = no result given; [ ] = another dose, or the depositor's remark. Calls come from the whole dose curve; as a rule, active = well fitted curve in the direction sought with a large enough effect; inconclusive = small, poorly fitted or top-dose-only effect, or another doubt; inactive = no such curve, though single readings can be large; an effect the other way counts as inactive or inconclusive. Potency is the fitted concentration of half-maximal effect.

SMILES	SW480 rereplic	Gal4-VP16 FLuc	RORgamma inh	MCF10A rerep	ELG1 DNA repair
CC(=O)Cc1nsc(NC(=O)c2ccc(-c3cccc(C(F)(F)F)c3)o2)n1	?	2.4%	13.0%	13µM*	3.7%
CCC(=O)NC(c1cc(Cl)c2ccccc2c1O)C(C)C (stereo unspecified)	-45.1%[9.22 µM]	.	.	3.7%	16.4%
O=C(Nc1nc(-c2ccccn2)cs1)c1cc2ccccc2o1	?	11.2µM*	1.58µM*	?	?
O=C(NC12CC3CC(CC(C3)C1)C2)c1cccnc1Cl	-5.5%	-3.8%	-5.0%	?	1.4%
O=c1c2ccccc2nc2n1CCC2O (stereo unspecified)	-0.7%	13.5%	23.9%	2.9%	-18.7%
Cc1ccn(CCC(=O)N2CCCC(CCC(=O)N3CCN(c4ccccn4)CC3)C2)n1 (stereo unspecified)	-4.2%	-2.9%	19.4%	0.0%	-13.6%
NC(=S)Cc1nc(-c2ccc(Cl)cc2)cs1	-14.3%	?	5.01µM*	?	3.2%
O=C1CC(N2CCCCCC2)C(=O)N1c1ccc(F)cc1 (stereo unspecified)	?	?	?	13µM*	9.5%
c1ccc(CSc2ccc(-c3ccccn3)nn2)cc1	3.2%	1.5%	7.94µM*	?	?
CCn1c(SCC(=O)N2CCN(c3ccccc3)CC2)nc2c(c1=O)SC(C)C2 (stereo unspecified)	-3.9%	-17.5%	?	-1.4%	23.1µM*
Nc1cc(=O)[nH]c(SCC(=O)NC2CCCCCCC2)n1	-1.1%	.	.	0.7%	29.9%
O=C(CCNC(=O)c1ccccc1Cl)OCC(=O)c1ccccc1	-15.0%	4.1%	6.2%	-29.8%	-5.6%
Cc1csc(NC(=O)CSc2nc3[nH]c(=O)cc(O)c3s2)n1	?	.	.	9.2µM*	.
CCc1c(C)sc(NC(=S)Nc2cccnc2)c1C(=O)OC	-2.7%	6.31µM*	3.55µM*	0.7%	-11.2%
Cc1ccc(C(=O)N2CCN(c3ccc(NC(=O)COc4ccccc4C)cc3)CC2)cc1	3.9%	-4.9%	20.8%	9.5%	?
COc1cccc(C(=O)/C=C/Nc2ccc(NC(C)=O)cc2)c1	6.5%	5.2%	?	?	?
Cc1ccc(C(=O)NC(=S)NCC(=O)c2ccccc2)cc1	-1.7%	?	?	12.0%	25.0%
NS(=O)(=O)c1ccc(Nc2nc(-c3ccc(O)cc3O)cs2)cc1	-3.5%	19.6%	18.2%	10.3%	-18.0%
O=C(Nc1ccc2c(c1)OCO2)c1cc(-c2cccc(O)c2)on1	12.8%	14.1µM*	7.08µM*	?	0.5%
O=C(Nc1nccs1)c1c(O)c2c([nH]c1=O)CCCC2	-3.1%	-5.9%	?	-0.1%	?
CCCCCCNC(=O)CC(c1ccccc1)c1cc(Br)ccc1O (stereo unspecified)	1.0%	10µM*	2.82µM*	?	?
O=C(Nc1ccncc1)c1cc(F)cc(F)c1	?	25.1µM*	?	-3.9%	-11.3%
O=C1CC(N2CCCCCC2)C(=O)N1c1ccc2c(c1)OCO2 (stereo unspecified)	-0.6%	?	10µM*	14.6µM*	3.7%
COc1cc(-c2cc(C(=O)Nc3c(Cl)cc(Cl)cc3Cl)c3ccccc3n2)cc(OC)c1OC	0.5%	-6.5%	33.8%	?	5.17µM*
O=C1N[C@@H](c2ccccc2)COC(=O)[C@@H](Cc2ccc(F)cc2)CC/C=C/C[C@H]1CC(=O)N(CCO)Cc1ccccc1	?	.	.	?	14.6µM*
SMILES	SW480 rereplic	Gal4-VP16 FLuc	RORgamma inh	MCF10A rerep	ELG1 DNA repair
CCCCN(CC)Cc1ccc(CNC(=S)Nc2c(C)cc(C)cc2C)o1	-6.6%	6.31µM*	3.16µM*	12.7%	0.0%
O=C(CNC(=O)c1ccc(Br)o1)OCC(=O)c1cccc([N+](=O)[O-])c1	1.7%	?	-25.2%	-2.3%	12.2%
Nc1nc(NCCOCCO)nc(NC2CCCCC2)c1[N+](=O)[O-]	?	-1.2%	12.8%	12.7%	14.2%
Cc1ccc(NC(=O)CCC(=O)N/N=C/c2ccccc2O)cc1	11.5%	11.2µM*	3.98µM*	0.8%	?
CCOCCCNC(=O)CN1C(=O)/C(=C/c2ccccc2C)Sc2ccccc21	?	3.2%[10 µM]	20.2%	-1.8%	?
COc1ccc(/C=C/C(=O)NC(=S)Nc2ccccc2C(=O)NC2CCCCC2)cc1	4.11µM*	-10.8%	14.1µM*	18.4µM*	?
COc1cc([N+](=O)[O-])ccc1-c1ccc(/C=N/NC(=O)c2ccccc2O)o1	.	3.98µM*	1µM*	.	14.6µM*
CC1S/C(=N/N=C/c2cccc([N+](=O)[O-])c2)NC1=O (stereo unspecified)	-19.4%	-9.0%	7.0%	-1.5%	?
O=C(NCc1cccs1)c1ccc(S(=O)(=O)N2CCOCC2)cc1	-9.7%	9.8%	21.9%	-0.8%	-3.1%
Cc1cc(C)cc(OCC(=O)Nc2ccc3c4c(cccc24)CC3)c1	0.8%	?	?	?	?
CCCN1CCN(C(=O)C2CCN(S(=O)(=O)c3c(C)noc3/C=C/c3ccc(C)cc3)CC2)CC1	16.4µM*	?	-93.0%	?	-7.2%
COc1ccc(C(=O)CSc2nnc(Cc3ccccc3)o2)cc1	7.1%	1.3%	-0.3%	-8.5%	5.3%
O=c1c(-c2cc(F)cc(F)c2)nc2cnc(N3CCNCC3)nc2n1-c1ccccc1	.	-6.6%	-5.6%	.	.
CN1CCN(c2ccc(Nc3c4ccccc4nc4ccccc34)cc2)CC1	.	10µM*	-44.0%	.	.
CC(=O)NC(c1cccs1)c1cc(F)c2cccnc2c1O (stereo unspecified)	?	.	.	-18.3%	?
CC(=O)C1=C(O)C(=O)N(CCc2ccccc2)C1c1ccccc1[N+](=O)[O-] (stereo unspecified)	1.4%	4.1%	4.7%	11.2%	-4.0%
COc1ccc([N+](=O)[O-])c(OC)c1C(=O)NC(=O)Nc1c(F)c(F)c(F)c(F)c1F	0.6%	-3.4%	-2.7%	-10.9%	-19.2%
Cc1ccc(NC(=O)c2nc[nH]c2C(=O)N[C@@H](C)c2ccccc2)cc1	-28.0%[9.22 µM]	3.16µM*	1.12µM*	?	?
CCOC(=O)C1(Cc2ccccc2)CCN(Cc2ccon2)CC1	-6.0%	-5.2%	0.6%	-8.7%	9.2%
Cc1ccccc1NC(=O)C(=O)NCCc1c[nH]c2ccccc12	-10.7%	8.3%	24.8%	0.5%	15.9%
COC(=O)c1cccc(NC(=S)N2CCN(c3ccccc3F)CC2)c1	4.5%	1.7%	14.1µM*	-5.1%	8.3%
COC(C(=O)Nc1ccc(Cl)cc1C)c1ccccc1 (stereo unspecified)	-700.3%	0.7%	-2.1%	-7.5%	-3.9%
